From PubChem BioAssay
Inconclusive results are not listed. Active and inactive are the calls of the source. Unless noted, no cut-off is given here; in the data, nearly all actives have AC50 up to about 26 µM.

Assays:
[1] = growth inhibition of DIPG glioma cells, dose response, cell-based, SU-DIPG-XVII, MIPE5.0, CellTiter-Glo, qHTS (AID 1347060); settings: SU-DIPG-XVII viability, CellTiter-Glo ATP luminescence;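 for AC50: cells exposed to compound for 48 hours before viability readout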
[2] = SU-DIPG-VI glioma cell viability, MIPE4.0 library, CellTiter-Glo luminescence, qHTS (AID 1347066; cut-off not given, nearly all actives have AC50 up to about 30 µM;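 note: cells exposed to compound for 48 hours before readout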); settings: CellTiter-Glo ATP luminescence
[3] = JHH-DIPG-1 glioma cell viability, MIPE5.0 library, CellTiter-Glo luminescence, qHTS (AID 1347067); settings: JHH-DIPG-1 glioma viability, CellTiter-Glo ATP luminescence;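 note: cells exposed to compound for 48 hours before readout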
[4] = viability loss in pontine glioma line – cell-based, SU-DIPG-XXV, MIPE5.0, CellTiter-Glo, qHTS, dose response (AID 1347065); settings: CellTiter-Glo ATP luminescence;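 note: cells exposed to compound for 48 hours before ATP readout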
[5] = SU-DIPG-XXV glioma cell viability, MIPE5.0 library, qHTS (AID 1347068; cut-off not given, nearly all actives have IC50 up to about 30 µM;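 for IC50: cells exposed to compound for 48 hours before viability readout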)
[6] = sensitizers of A549 cells to miR-34 induction, primary screen, imaging, A549 dox-inducible miR-34, nuclei and caspase counts (AID 1347080;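 active = compounds whose cell count with miR-34 switched on is under 0.7 times the count with it off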); settings: A549 miR-34 inducible, Hoechst nuclei count, 48 h
[7] = survival rescue of mitochondrial mutant cells in low glucose, primary screen, MELAS cybrids, Rieske KO mouse fibroblasts, CellTiter-Glo (AID 1508586;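 active = mean z-score across replicates of 1.96 or higher in either the MELAS or the Rieske mutant cell line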;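 note: z relative to plate mean and SD of compound and empty wells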)
[8] = modifiers of HSF1 nuclear foci, imaging, Selleck Cancer Library (AID 1347162; in the data active = plate-normalised HSF1 focus index below about 0.46); settings: human cells, at 10 µM; SSMD: measured here: HSF1 foci SSMD mean; cell count: measured here: cell number; plate-normalised HSF1 focus index: stronger effect = lower value
[9] = ovarian cancer cell viability with rucaparib, profiling panel, oncology-focused library, rucaparib conditional (AID 1508598;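 active = normalized viability below 100% at a tested concentration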); settings: patient-derived ovarian cancer cells, CellTiter-Glo viability, 144 h, stronger effect = lower value
[10] = stronger effect = lower value, cell number ratio, induced over uninduced
[11] = measured here: relative caspase fold change +Dox/-Dox
[12] = measured here: total cells with miR-34 induction, stronger effect = lower value
[13] = measured here: total cells without miR-34 induction
[14] = MELAS cybrid survival, CellTiter-Glo 48 h, stronger effect = higher value
[15] = Rieske KO mouse fibroblast survival, CellTiter-Glo 72 h

What does the source list for NC(=O)[C@@H](CCC(F)(F)F)N(Cc1ccc(-c2ncon2)cc1F)S(=O)(=O)c1ccc(Cl)cc1?
outcome [1]: inactive; outcome [2]: inactive; outcome [3]: inactive

Which AC50 [1] does the source give for COC(=O)[C@H]1[C@@H](O)[C@@]2(O)c3c(OC)cc(O[C@@H]4O[C@@H]([C@@H](O)CO)CO[C@H]4OC)cc3O[C@@]2(c2ccc(OC)cc2)[C@@H]1c1ccccc1 here?
The AC50 was 8.33 µM (active).

What about the AC50 [4] of the same compound?
Its AC50 is 5.25 µM (active).

What about the outcome [5] of the same compound?
The outcome was “inactive”.

Which AC50 [1] does the source give for COCCN1CCN(Cc2ccc(-c3n[nH]c4c3C(=O)c3c(NC(=O)NN5CCOCC5)cccc3-4)cc2)CC1 here?
The AC50 was 0.295 µM (active).

And the AC50 [4]?
Its AC50 is 0.235 µM (active).

What about the IC50 [5] of the same compound?
The IC50 was 0.263 µM (active).

With C/C(=C\c1csc(C)n1)[C@@H]1C[C@@H]2O[C@]2(C)CCC[C@H](C)[C@H](O)[C@@H](C)C(=O)C(C)(C)[C@@H](O)CC(=O)N1 as the compound, how does the AC50 [1] read?
The AC50 was 0.0148 µM (active).

What about the AC50 [4] of the same compound?
The AC50 was 0.0118 µM (active).

And the IC50 [5]?
Its IC50 is 3.32 µM (active).

Which results are given for CCCc1cc(C)[nH]c(=O)c1CNC(=O)c1cc(-c2ccc(N3CCN(C(C)C)CC3)nc2)cc2c1cnn2C(C)C?
AC50 [1]: 26.3 µM (active); AC50 [4]: 20.9 µM (active); AC50 [3]: 14.8 µM (active); fold change [6, 10]: 0.939 (inactive); fold change [6, 11]: 0.565; cell count [6, 12]: 6600; cell count [6, 13]: 7030; z-score [7, 14]: 0.696 (inactive); z-score [7, 15]: -0.809

With C=CC(=O)N[C@H]1CN(c2nc(Nc3cn(C)nc3OC)c3ncn(C)c3n2)C[C@@H]1F as the compound, how does the AC50 [1] read?
The AC50 was 18.6 µM (active).

And the AC50 [4]?
The AC50 was 20.9 µM (active).

What about the IC50 [5] of the same compound?
Its IC50 is 16.6 µM (active).

Which outcome [1] does the source give for O=C(NO)C1(CS(=O)(=O)c2ccc(Oc3ccc(Cl)cc3)cc2)CCOCC1 here?
The outcome was “inactive”.

What about the AC50 [3] of the same compound?
The AC50 was 3.72 µM (active).

What about the outcome [5] of the same compound?
The outcome was “inactive”.

Which outcome [1] does the source give for CSc1ccc(C(=O)/C=C/c2cc(C)c(OC(C)(C)C(=O)O)c(C)c2)cc1 here?
Its outcome is “inactive”.

What about the outcome [5] of the same compound?
The outcome was “inactive”.

With CC(C)NCCCn1c(Sc2cc(Cl)cc(Cl)c2)nc2c(N)ncnc21 as the compound, how does the outcome [1] read?
Its outcome is “inactive”.

And the outcome [3]?
The outcome was “inactive”.

And the outcome [5]?
Its outcome is “inactive”.

Which results are given for O=C(O)CCNc1cc(N2CCc3ccccc3CC2)nc(-c2cccnc2)n1?
outcome [1]: inactive; outcome [3]: inactive; outcome [5]: inactive

Which results are given for CCn1c(N)c(C(=O)NC)c(=O)c2ccc(C#CC(C)(O)COC)nc21 (stereo unspecified)?
AC50 [1]: 20.9 µM (active); outcome [3]: inactive; outcome [5]: inactive

With NS(=O)(=O)c1ccc(Cc2c(-c3cccc(-c4ccccc4)c3)nn(-c3nc(C(=O)O)cs3)c2CC2CC2)cc1 as the compound, how does the AC50 [1] read?
Its AC50 is 23.5 µM (active).

What about the AC50 [3] of the same compound?
The AC50 was 20.9 µM (active).

What about the outcome [5] of the same compound?
The outcome was “inactive”.

For Cc1cccc(-c2nn3c(c2-c2ccnc4ccc(C(N)=O)cc24)CCC3)n1, which outcome [1] is on record?
The outcome was “inactive”.

What about the outcome [3] of the same compound?
Its outcome is “inactive”.

And the fold change [6, 10]?
The fold change was 0.932 (inactive).

And the fold change [6, 11]?
The fold change was 0.899.

And the cell count [6, 12]?
Its cell count is 8480.

What about the cell count [6, 13] of the same compound?
The cell count was 9100.

And the SSMD [8]?
Its SSMD is 1.55.

And the cell count [8]?
Its cell count is 6630.

What about the plate-normalised HSF1 focus index [8] of the same compound?
The plate-normalised HSF1 focus index was 1.08 (inactive).

What about the z-score [7, 14] of the same compound?
The z-score was -0.309 (inactive).

And the z-score [7, 15]?
Its z-score is 1.2.

What about the viability ([9]; at 0.000305 µM, OCI-C5x cells, with rucaparib 10 µM, 100% = cells with rucaparib alone) of the same compound?
Its viability is 110% (inactive).

And the viability ([9]; at 0.000305 µM, OCI-C5x cells, without rucaparib)?
The viability was 130% (inactive).

What about the viability ([9]; at 0.000305 µM, OCI-P5x cells, with rucaparib 20 µM, 100% = cells with rucaparib alone) of the same compound?
Its viability is 102% (inactive).

And the viability ([9]; at 0.000305 µM, OCI-P5x cells, without rucaparib)?
The viability was 110% (inactive).

What about the viability ([9]; at 0.00122 µM, OCI-C5x cells, with rucaparib 10 µM, 100% = cells with rucaparib alone) of the same compound?
The viability was 110% (inactive).

What about the viability ([9]; at 0.00122 µM, OCI-C5x cells, without rucaparib) of the same compound?
Its viability is 133% (inactive).

What about the viability ([9]; at 0.00122 µM, OCI-P5x cells, with rucaparib 20 µM, 100% = cells with rucaparib alone) of the same compound?
The viability was 102% (inactive).

What about the viability ([9]; at 0.00122 µM, OCI-P5x cells, without rucaparib) of the same compound?
Its viability is 108% (inactive).

What about the viability ([9]; at 0.00488 µM, OCI-C5x cells, with rucaparib 10 µM, 100% = cells with rucaparib alone) of the same compound?
Its viability is 110% (inactive).

And the viability ([9]; at 0.00488 µM, OCI-C5x cells, without rucaparib)?
The viability was 128% (inactive).

And the viability ([9]; at 0.00488 µM, OCI-P5x cells, with rucaparib 20 µM, 100% = cells with rucaparib alone)?
The viability was 99.7% (active).

And the viability ([9]; at 0.00488 µM, OCI-P5x cells, without rucaparib)?
The viability was 112% (inactive).

What about the viability ([9]; at 0.0195 µM, OCI-C5x cells, with rucaparib 10 µM, 100% = cells with rucaparib alone) of the same compound?
Its viability is 113% (inactive).

And the viability ([9]; at 0.0195 µM, OCI-C5x cells, without rucaparib)?
Its viability is 136% (inactive).

What about the viability ([9]; at 0.0195 µM, OCI-P5x cells, with rucaparib 20 µM, 100% = cells with rucaparib alone) of the same compound?
Its viability is 105% (inactive).

What about the viability ([9]; at 0.0195 µM, OCI-P5x cells, without rucaparib) of the same compound?
The viability was 110% (inactive).

What about the viability ([9]; at 0.0781 µM, OCI-C5x cells, with rucaparib 10 µM, 100% = cells with rucaparib alone) of the same compound?
The viability was 109% (inactive).

What about the viability ([9]; at 0.0781 µM, OCI-C5x cells, without rucaparib) of the same compound?
The viability was 127% (inactive).

And the viability ([9]; at 0.0781 µM, OCI-P5x cells, with rucaparib 20 µM, 100% = cells with rucaparib alone)?
The viability was 110% (inactive).

What about the viability ([9]; at 0.0781 µM, OCI-P5x cells, without rucaparib) of the same compound?
Its viability is 116% (inactive).

What about the viability ([9]; at 0.313 µM, OCI-C5x cells, with rucaparib 10 µM, 100% = cells with rucaparib alone) of the same compound?
Its viability is 114% (inactive).

What about the viability ([9]; at 0.313 µM, OCI-C5x cells, without rucaparib) of the same compound?
Its viability is 137% (inactive).

What about the viability ([9]; at 0.313 µM, OCI-P5x cells, with rucaparib 20 µM, 100% = cells with rucaparib alone) of the same compound?
The viability was 113% (inactive).

And the viability ([9]; at 0.313 µM, OCI-P5x cells, without rucaparib)?
The viability was 114% (inactive).

And the viability ([9]; at 1.25 µM, OCI-C5x cells, with rucaparib 10 µM, 100% = cells with rucaparib alone)?
Its viability is 111% (inactive).

What about the viability ([9]; at 1.25 µM, OCI-C5x cells, without rucaparib) of the same compound?
Its viability is 135% (inactive).

And the viability ([9]; at 1.25 µM, OCI-P5x cells, with rucaparib 20 µM, 100% = cells with rucaparib alone)?
The viability was 112% (inactive).

And the viability ([9]; at 1.25 µM, OCI-P5x cells, without rucaparib)?
Its viability is 118% (inactive).

And the viability ([9]; at 5 µM, OCI-C5x cells, with rucaparib 10 µM, 100% = cells with rucaparib alone)?
Its viability is 131% (inactive).

What about the viability ([9]; at 5 µM, OCI-C5x cells, without rucaparib) of the same compound?
The viability was 157% (inactive).

What about the viability ([9]; at 5 µM, OCI-P5x cells, with rucaparib 20 µM, 100% = cells with rucaparib alone) of the same compound?
Its viability is 127% (inactive).

What about the viability ([9]; at 5 µM, OCI-P5x cells, without rucaparib) of the same compound?
Its viability is 125% (inactive).

What does the source list for Cn1ncnc1[C@H]1c2n[nH]c(=O)c3cc(F)cc(c23)N[C@@H]1c1ccc(F)cc1?
AC50 [1]: 0.742 µM (active); outcome [3]: inactive; outcome [5]: inactive

What does the source list for CN(C)CCN1C(=O)c2cccc3cc(NC(N)=O)cc(c23)C1=O?
AC50 [1]: 18.6 µM (active); outcome [5]: inactive

With N#Cc1cccnc1N1CCN(C(=O)c2cccc(Cc3n[nH]c(=O)c4ccccc34)c2)CC1 as the compound, how does the AC50 [1] read?
Its AC50 is 0.059 µM (active).

What about the outcome [5] of the same compound?
The outcome was “inactive”.

Which results are given for C[C@H]1C[C@@H](n2c(Nc3ccc(OC(F)(F)F)cc3)nc3cc(CCC(=O)O)ccc32)CC(C)(C)C1?
AC50 [1]: 23.5 µM (active); outcome [5]: inactive

Which results are given for COc1ccc(Cl)c(Nc2ncnc3cc(OCC4CCN(C)CC4)c(OC)cc23)c1?
AC50 [1]: 3.72 µM (active); AC50 [3]: 20.9 µM (active); outcome [5]: inactive

With C=C1CCC[C@]2(C)C=C3OC(=O)C(C)=C3C[C@@H]12 as the compound, how does the outcome [1] read?
Its outcome is “inactive”.

And the outcome [3]?
The outcome was “inactive”.

And the outcome [5]?
The outcome was “inactive”.

With C[C@@H](O)[C@@H](C)Oc1nc(Nc2ccc(S(=N)(=O)C3CC3)cc2)ncc1C(F)(F)F (stereo partly specified) as the compound, how does the AC50 [1] read?
Its AC50 is 20.9 µM (active).

And the outcome [5]?
The outcome was “inactive”.

With CN1C(=O)N(c2cc(Cl)cc(Cl)c2)C(=O)[C@]12CN(Cc1cc(C(=O)O)cs1)C[C@H]2c1ccc(C#N)cc1 as the compound, how does the outcome [1] read?
The outcome was “inactive”.

And the outcome [5]?
The outcome was “inactive”.

What does the source list for NC(=O)c1cc(F)cc2c1C(=O)N(C1CCN(C3CCC(F)(F)CC3)CC1)C2?
outcome [1]: inactive; outcome [3]: inactive; outcome [5]: inactive
